# Measured values taken from ChEMBL document CHEMBL3988442, “University of Dundee, Small-Polar-MMV Screening Library” (2021).
# For some of these results: Potency and affinity values are given separately.
# Columns and labels:
# Set-up in all cases: scale not given: direction of the effect not stated beside the values
# [1] = biological target: Protein translocase subunit SecA (Escherichia coli (strain K12)) (UniProt P10408); test: Assay to Identify E. coli SecA ATPase Inhibitors; assay type: functional; conditions: 30 µM
# [2] = biological target: T1, Ubiquitin-activating enzyme e1, putative (Leishmania donovani (strain BPK282A1)) (UniProt E9BSI1); test: Leishmania donovani Ubiquitin Activating Enzyme (LdE1); assay type: functional; conditions: 30 µM
# T1 sequence (whole entry): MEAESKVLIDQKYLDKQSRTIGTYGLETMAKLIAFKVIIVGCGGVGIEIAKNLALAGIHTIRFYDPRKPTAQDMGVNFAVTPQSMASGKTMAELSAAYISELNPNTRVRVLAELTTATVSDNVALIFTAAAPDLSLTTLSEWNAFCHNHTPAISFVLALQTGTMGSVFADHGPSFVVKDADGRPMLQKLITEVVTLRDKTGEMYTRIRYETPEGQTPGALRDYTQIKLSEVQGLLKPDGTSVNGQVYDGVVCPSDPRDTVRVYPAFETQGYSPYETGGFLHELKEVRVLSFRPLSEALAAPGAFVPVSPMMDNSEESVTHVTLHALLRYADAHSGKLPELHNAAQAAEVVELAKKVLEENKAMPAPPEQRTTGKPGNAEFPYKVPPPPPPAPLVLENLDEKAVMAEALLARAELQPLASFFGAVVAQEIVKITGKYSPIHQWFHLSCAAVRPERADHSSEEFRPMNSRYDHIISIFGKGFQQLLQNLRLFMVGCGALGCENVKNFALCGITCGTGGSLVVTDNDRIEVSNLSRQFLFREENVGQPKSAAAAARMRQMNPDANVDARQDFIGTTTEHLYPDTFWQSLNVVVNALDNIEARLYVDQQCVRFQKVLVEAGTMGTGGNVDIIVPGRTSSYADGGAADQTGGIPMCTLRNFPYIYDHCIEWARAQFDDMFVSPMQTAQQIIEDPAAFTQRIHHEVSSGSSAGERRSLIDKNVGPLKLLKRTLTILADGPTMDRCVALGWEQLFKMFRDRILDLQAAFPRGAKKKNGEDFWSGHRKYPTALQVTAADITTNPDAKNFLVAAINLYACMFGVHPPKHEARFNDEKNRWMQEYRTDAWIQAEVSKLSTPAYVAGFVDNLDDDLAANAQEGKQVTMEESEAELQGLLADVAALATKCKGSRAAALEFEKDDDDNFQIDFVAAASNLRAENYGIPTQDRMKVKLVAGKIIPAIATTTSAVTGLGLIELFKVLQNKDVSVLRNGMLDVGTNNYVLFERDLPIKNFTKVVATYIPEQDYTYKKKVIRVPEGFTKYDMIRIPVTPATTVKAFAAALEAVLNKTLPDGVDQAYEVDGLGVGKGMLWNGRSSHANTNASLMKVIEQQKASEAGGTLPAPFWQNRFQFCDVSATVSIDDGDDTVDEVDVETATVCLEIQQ
# [3] = biological target: AMP-activated protein kinase, AMPK (Homo sapiens) (UniProt P54646+O43741+P54619+Q9UGJ0+Q9Y478+Q13131+Q9UGI9); test: AMP-dependent Kinase enzyme assay. An in vitro enzyme assay that detects ADP turnover that is directly proportional to AMPK activity. This uses naive AMPK that is activated during the assay with MK-8722; assay type: functional; conditions: 30 µM
# [4] = biological target: Sialic acid-binding Ig-like lectin 9 (Homo sapiens) (UniProt Q9Y336); test: Hs-Siglec9 ALPHAscreen SOP 20170721; conditions: 10 µM
# Trypanosoma cruzi = test: Trypanosoma cruzi phosphomannomutase and mannose-1-phosphate guanylyltransferase assay; assay type: functional; conditions: 10 µM
# [5] = biological target: T2, Arginase-2, mitochondrial (Homo sapiens) (UniProt P78540); test: in vitro enzyme assay to detect the production of urea directly proportional to the activity of Arginase II; assay type: functional; conditions: 33.3 µM; note: in the data most compounds retested in dose-response had high values
# T2 sequence (whole entry): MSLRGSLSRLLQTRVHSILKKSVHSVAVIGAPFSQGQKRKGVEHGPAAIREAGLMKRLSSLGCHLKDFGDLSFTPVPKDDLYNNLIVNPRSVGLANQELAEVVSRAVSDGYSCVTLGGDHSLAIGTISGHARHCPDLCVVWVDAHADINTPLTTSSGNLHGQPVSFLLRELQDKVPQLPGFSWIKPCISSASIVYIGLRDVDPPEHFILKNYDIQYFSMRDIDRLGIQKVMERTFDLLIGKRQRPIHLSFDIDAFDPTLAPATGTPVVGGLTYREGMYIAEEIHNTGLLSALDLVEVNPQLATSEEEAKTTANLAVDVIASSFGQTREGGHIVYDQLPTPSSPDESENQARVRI
# [6] = biological target: T3, Proteasome subunit beta (Trypanosoma cruzi) (UniProt O96673); test: Trypanosoma cruzi proteasome chymotrypsin-like activity (TcProtChymo) assay.; note: in the data most compounds retested in dose-response had high values; assay type: functional; conditions: 9.37 µM
# T3 sequence (whole entry): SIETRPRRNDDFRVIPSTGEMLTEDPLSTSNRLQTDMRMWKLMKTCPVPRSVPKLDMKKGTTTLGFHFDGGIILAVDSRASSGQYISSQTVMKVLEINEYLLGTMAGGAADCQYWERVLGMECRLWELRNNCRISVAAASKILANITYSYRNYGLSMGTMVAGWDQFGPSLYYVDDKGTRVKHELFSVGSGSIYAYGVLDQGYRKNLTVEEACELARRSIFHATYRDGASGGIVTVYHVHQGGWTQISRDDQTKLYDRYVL
# Homo sapiens = species on record: Homo sapiens; test: To identify inhibition of the IFN signalling (Jak-Stat) pathway via expression of an eGFP reporter gene under the control of an IFN-stimulated response element (ISRE) containing MxA promoter.; assay type: functional; conditions: 30 µM
# [7] = biological target: T4, Tyrosyl-tRNA synthetase, putative (Trypanosoma cruzi (strain CL Brener)) (UniProt Q4DSP6); test: Trypanosoma cruzi tyrosyl tRNA synthetase (TcYRS) _High Tyrosine SOP; assay type: functional; conditions: 30 µM; note: in the data most compounds retested in dose-response had high values
# T4 sequence (whole entry): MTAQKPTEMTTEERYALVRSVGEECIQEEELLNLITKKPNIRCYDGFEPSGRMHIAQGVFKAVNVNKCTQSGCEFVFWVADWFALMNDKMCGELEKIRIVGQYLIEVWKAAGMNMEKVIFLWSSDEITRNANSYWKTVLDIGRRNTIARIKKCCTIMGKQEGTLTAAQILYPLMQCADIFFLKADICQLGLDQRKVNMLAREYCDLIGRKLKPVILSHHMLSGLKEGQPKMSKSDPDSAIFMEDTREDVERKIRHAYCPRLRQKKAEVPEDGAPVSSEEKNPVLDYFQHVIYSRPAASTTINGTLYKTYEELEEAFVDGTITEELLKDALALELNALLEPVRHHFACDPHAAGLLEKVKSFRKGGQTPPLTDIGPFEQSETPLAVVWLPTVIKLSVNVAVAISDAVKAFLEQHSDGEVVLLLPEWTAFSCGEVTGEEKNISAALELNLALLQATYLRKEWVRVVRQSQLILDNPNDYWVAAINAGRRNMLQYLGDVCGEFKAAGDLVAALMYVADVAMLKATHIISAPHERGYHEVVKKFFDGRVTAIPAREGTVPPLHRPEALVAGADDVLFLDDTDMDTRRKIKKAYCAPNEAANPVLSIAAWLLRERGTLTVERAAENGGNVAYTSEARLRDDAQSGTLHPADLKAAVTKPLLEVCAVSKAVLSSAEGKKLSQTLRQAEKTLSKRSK
# [8] = biological target: T4, Tyrosyl-tRNA synthetase, putative (Trypanosoma cruzi (strain CL Brener)); test: Trypanosoma cruzi tyrosyl tRNA synthetase (TcYRS) SOP; assay type: functional; conditions: 30 µM
# [9] = biological target: Chromo domain-containing protein 1 (Saccharomyces cerevisiae (strain ATCC 204508 / S288c) (Baker's yeast)) (UniProt P32657); test: ScCHD-1 Enzyme Inhibition Assay; assay type: functional; conditions: 30 µM; note: in the data most compounds retested in dose-response had high values
# Sequence of Chromo domain-containing protein 1 (Saccharomyces cerevisiae (strain ATCC 204508 / S288c) (Baker's yeast)) (P32657 whole entry, the tested form may be a part): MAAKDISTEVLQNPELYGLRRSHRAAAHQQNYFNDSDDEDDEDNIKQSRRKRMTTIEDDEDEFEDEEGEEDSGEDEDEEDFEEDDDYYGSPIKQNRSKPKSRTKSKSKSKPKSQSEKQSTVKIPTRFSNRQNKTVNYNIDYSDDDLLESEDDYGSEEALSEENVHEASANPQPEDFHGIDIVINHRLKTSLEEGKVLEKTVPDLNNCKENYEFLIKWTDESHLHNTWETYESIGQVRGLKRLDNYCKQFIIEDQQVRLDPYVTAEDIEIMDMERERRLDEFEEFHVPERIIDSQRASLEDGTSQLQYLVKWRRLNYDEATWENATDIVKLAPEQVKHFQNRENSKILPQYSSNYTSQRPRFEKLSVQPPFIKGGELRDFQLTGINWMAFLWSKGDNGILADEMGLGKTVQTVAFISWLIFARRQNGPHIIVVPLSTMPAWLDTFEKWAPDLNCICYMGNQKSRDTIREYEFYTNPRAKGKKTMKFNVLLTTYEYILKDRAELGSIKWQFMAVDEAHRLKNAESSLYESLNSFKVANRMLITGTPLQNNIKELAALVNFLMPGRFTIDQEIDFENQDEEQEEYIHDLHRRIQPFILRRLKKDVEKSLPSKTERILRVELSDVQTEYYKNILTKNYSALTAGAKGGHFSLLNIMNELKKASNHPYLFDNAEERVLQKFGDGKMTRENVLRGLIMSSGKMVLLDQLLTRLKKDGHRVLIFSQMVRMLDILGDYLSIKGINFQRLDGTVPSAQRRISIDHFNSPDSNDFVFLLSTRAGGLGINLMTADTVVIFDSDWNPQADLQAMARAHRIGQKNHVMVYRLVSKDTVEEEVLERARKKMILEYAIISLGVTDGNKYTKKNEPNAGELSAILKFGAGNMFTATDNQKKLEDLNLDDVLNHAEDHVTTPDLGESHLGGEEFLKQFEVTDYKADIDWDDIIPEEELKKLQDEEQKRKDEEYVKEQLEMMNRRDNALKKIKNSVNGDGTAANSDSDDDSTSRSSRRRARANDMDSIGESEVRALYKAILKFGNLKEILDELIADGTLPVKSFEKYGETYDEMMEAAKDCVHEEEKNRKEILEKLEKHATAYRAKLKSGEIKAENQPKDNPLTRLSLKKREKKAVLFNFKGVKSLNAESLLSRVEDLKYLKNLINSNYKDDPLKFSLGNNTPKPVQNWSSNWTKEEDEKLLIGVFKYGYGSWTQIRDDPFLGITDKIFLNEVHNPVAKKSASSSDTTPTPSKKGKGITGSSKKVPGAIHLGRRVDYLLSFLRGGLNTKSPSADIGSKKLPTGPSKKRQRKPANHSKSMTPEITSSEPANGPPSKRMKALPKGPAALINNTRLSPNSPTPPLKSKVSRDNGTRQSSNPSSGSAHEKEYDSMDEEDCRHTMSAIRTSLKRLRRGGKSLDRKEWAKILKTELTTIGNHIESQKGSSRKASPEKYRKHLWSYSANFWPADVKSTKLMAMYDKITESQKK
# Sequence of Protein translocase subunit SecA (Escherichia coli (strain K12)) (P10408 whole entry): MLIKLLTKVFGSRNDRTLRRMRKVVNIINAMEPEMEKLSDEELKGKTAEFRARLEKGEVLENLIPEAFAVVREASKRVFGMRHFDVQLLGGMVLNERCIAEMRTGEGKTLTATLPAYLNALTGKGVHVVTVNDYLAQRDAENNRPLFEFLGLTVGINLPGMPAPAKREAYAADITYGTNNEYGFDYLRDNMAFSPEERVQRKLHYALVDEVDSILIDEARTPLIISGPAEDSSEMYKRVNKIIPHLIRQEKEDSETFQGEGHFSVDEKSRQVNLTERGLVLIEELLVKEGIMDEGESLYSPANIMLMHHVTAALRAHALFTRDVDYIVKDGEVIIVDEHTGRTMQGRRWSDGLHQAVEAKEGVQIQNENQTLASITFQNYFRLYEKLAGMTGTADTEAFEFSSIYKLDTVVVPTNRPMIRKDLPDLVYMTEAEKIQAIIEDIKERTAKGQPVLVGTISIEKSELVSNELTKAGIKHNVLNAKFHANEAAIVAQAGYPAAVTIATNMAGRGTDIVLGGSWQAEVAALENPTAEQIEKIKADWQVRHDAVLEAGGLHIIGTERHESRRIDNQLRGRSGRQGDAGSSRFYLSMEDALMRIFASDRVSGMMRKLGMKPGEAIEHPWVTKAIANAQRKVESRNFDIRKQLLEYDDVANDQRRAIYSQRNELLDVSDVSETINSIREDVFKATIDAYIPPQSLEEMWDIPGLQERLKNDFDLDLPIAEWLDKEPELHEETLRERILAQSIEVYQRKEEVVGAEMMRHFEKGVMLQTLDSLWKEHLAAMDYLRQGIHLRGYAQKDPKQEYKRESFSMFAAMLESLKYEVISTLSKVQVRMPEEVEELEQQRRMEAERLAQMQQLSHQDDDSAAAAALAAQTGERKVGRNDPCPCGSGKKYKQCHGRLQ
# Sequence of Sialic acid-binding Ig-like lectin 9 (Homo sapiens) (Q9Y336 whole entry): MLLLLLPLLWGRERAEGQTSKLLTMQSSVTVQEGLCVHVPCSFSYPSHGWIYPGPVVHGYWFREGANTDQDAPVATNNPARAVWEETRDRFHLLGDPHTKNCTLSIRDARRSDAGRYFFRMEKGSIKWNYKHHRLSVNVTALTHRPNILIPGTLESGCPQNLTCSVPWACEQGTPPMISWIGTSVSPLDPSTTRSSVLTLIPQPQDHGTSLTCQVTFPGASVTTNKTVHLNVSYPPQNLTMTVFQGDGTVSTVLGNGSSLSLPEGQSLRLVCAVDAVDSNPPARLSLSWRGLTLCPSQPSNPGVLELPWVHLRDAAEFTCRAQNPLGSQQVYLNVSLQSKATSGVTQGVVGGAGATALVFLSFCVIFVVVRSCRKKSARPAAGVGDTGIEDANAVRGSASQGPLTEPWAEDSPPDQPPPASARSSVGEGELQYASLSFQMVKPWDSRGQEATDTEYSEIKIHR
SMILES,Percent Effect [1] [%],Percent Effect [2] [%],Percent Effect [3] [%],Percent Effect [4] [%],Percent Effect (Trypanosoma cruzi) [%],Percent Effect [5] [%],Percent Effect [6] [%],Percent Effect (Homo sapiens) [%],Percent Effect [7] [%],Percent Effect [8] [%],Percent Effect [9] [%]
CCc1noc(CNc2ccc(C(=O)N3CCCC(C)C3)cc2C)n1 (configuration not stated),-4.09,0,2.37,9.47,1.69,3.2,3.88,9.39,4.85,2.44,-8.29
COc1cccc(N2CCN(C(=O)[C@H](O)C3CCCCC3)CC2=O)c1,-1.35,5.41,2.95,1.44,2.32,2.38,21,3.62,8.99,17.1,-2.64
CCCN(C(=O)c1ccccn1)c1nc2c(s1)CCc1c-2cnn1C,3.44,60.8,-62.8,3.48,0.988,15.6,17.5,32.7,-6.45,-6.49,-6.45
CCn1cnnc1C1CCN(C(=O)COCCc2ccccc2)CC1,-1.96,7.79,0.519,-7.71,5,-5.26,6.71,-1.88,-2.86,2.35,-12.8
CN(CC1COc2ccccc2O1)C(=O)NCCCn1cncn1 (configuration not stated),-0.909,18.4,0.582,5.7,2.63,2.3,6.52,8.47,6.37,24.4,-11.6
Cc1ccc(N2CCN(C(=O)COc3nccc(C)n3)CC2)nn1,-4.66,21.9,-13.9,17.7,7.44,6.36,11.4,16,7.53,17.5,-9.03
CC(=O)Nc1c(C)cnn1Cc1cc(F)ccc1F,-3.16,0,0.653,2.06,-3.99,1.56,2.09,12.2,2.73,6.17,-0.196
Cc1cc2ccccc2n1CCC(=O)NCc1ncc[nH]1,-2.35,14.9,6.43,-8.05,-4.74,-1.16,15.6,13.5,11.8,16.9,-9.55
O=C(CN(C1=NCCCC1)c1ccccc1)c1ccccc1,-3.17,-2.63,3.38,-3.96,-3.21,-7.1,7.96,-2.85,-3.19,-10.4,-5.81
Cc1nn(C)c(C)c1CNCc1ccc(N2CCOCC2)nc1,-1.63,11.4,6.09,-0.523,1.95,-1.5,10.6,13.4,8.33,25.3,-25.1
Cc1nc(C2(O)CCCNCC2)sc1CCOc1ccc(Cl)cc1 (configuration not stated),-4.62,6.76,17.1,1.33,-3.56,-2.09,6.4,33.8,4.3,11.7,-12.8
Cc1cnn(CCC(=O)N2CCN(c3nc(C)cs3)CC2)c1,-5.41,17.7,-10.1,9.63,5.76,-2.66,11.6,1.73,4.43,24.1,-8.6
CN1C[C@H]2CCN(C(=O)NC3CCCC3)CC[C@H]2S1(=O)=O,1.67,-4,10.5,-0.732,-5.7,29.4,4.62,-1.7,1.06,-2.56,-5.65
CC(C)Cc1ccc(S(=O)(=O)Nc2ccc(=O)n(C)c2)cc1,-3.52,25.3,-59.7,-2.55,3.31,0,15.5,69,6.4,21.5,-7.97
Cn1nc(C(=O)N2CCCCC2c2nc3cc(F)ccc3[nH]2)ccc1=O (configuration not stated),-6.48,15.3,-16.2,39.4,10.6,3.97,9.82,-6.87,2.1,17.9,-10.9
Cc1nc(NC(=O)CNC(=O)c2c(F)cccc2Cl)n[nH]1,-5.26,13.2,2.15,2.44,3.21,-3.55,9.11,3.8,1.06,7.79,-1.65
CC(=O)NCCc1cc(N2CCN(C(C)=O)CC2)nc(C2CC2)n1,2.03,-6.76,10.3,-0.0242,-3.75,1.16,9.36,7.59,2.15,-1.3,-3.42
